Rows were chosen to be rich in hits. Some 21% of all compounds tested hit in one or more screens of this group.
DT40 TDP1 CPT: DT40-hTDP1 cell growth loss with CPT. Potency, µM (titrated, usually from 46.2 µM), usual class: inhibitors. hit rate 12% among 420,000. AID 686979. chicken DT40 Tdp1-/-;hTDP1 cells + 20 nM CPT, ATP luminescence, 48 h; also: nearly all actives have a fitted effect of over 55% in size
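Chicken DT40 Tdp1-/- cells stably complemented with human TDP1 were seeded at 400 cells/well in medium containing 20 nM camptothecin, exposed to pin-transferred compounds, and grown at 37 °C for at least 48 hr. Viability was read as ATP luminescence.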
ELG1 repair inh: inhibitors of ELG1-dependent DNA repair in HEK293T cells; HEK293T ELG1-luciferase reporter, luminescence, 16 h; DNA damage induced by 5-fluorouridine; Potency, µM (top dose mostly 46.1 µM), hits mostly inhibitors; hit rate 2.3% among 330,000; AID 504467; also: nearly all actives have a fitted effect of over 55% in size
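HEK293T cells expressing luciferase-tagged ELG1 (2,000/well) received 5-Fluorouridine plus compound or DMSO for 16 hr at 37 °C. Luciferase was read by ONE-Glo luminescence after 30 min at room temperature.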
RORg inh: blocks mouse ROR gamma transcriptional activity; P51450; Drosophila S2 Gal4-RORgamma UAS-luciferase reporter, 20 h; Potency, µM (series often up to 53.6 µM), hits mostly inhibitors; hit rate 5.4% among 310,000; AID 2551; also: nearly all actives have a fitted effect of over 60% in size
Target sequence (P51450 whole entry, looked up, the tested form may be a part): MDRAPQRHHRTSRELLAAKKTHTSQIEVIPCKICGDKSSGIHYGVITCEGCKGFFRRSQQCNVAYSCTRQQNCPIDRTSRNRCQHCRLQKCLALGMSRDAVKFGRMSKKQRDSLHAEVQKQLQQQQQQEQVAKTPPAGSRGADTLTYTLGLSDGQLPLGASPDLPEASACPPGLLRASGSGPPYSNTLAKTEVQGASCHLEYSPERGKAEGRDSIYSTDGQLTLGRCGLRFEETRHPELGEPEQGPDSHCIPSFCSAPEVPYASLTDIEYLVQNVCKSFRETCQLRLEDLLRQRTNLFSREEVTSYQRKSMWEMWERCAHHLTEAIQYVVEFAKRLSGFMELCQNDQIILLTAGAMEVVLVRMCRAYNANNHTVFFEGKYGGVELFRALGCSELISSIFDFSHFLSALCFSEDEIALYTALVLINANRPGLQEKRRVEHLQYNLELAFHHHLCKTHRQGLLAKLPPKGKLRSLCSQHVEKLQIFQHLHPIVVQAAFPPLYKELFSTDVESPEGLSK
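Schneider cells (Drosophila), stable Gal4 DBD–ROR gamma + UAS-luc; 1 hr cmpd preincubation; Cu2+ induction 700 uM final; 20 hr ambient; luminescence.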
IL1B secr inh: blocks inflammasome-driven IL-1 beta release. THP-1 LPS/ATP IL-1B secretion, AlphaLISA, 16 h; hits give low values. activity change, % at 57.5 µM. hit rate 4.7% among 360,000. AID 743279; in the data active = activity change below about -50%; inconclusive = mostly about -30% to -49%
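Secreted IL-1B measured by AlphaLISA bead assay after 16 h compound exposure of THP-1 cells; compounds (final up to 57.5 uM) added 1 h before LPS (250 ng/mL) and ATP (1.25 mM) stimulation; lower signal means less secretion.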
Gal4-VP16 FLuc: Gal4-VP16 reporter inhibition counter-screen. Drosophila S2 Gal4-VP16 UAS-luciferase, luminescence, 20 h. Potency, µM (titrated, usually from 53.6 µM), hits mostly inhibitors. hit rate 3.5% among 310,000. AID 2546;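 also: Gal4-VP16 expression switched on by copper sulfate through the metallothionein promoter; nearly all actives have a fitted effect of over 50% in size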
TDP1 cell noCPT: qHTS for Inhibitors of human tyrosyl-DNA phosphodiesterase 1 (TDP1): qHTS in cells in absence of CPT | DT40 Tdp1-/- hTDP1 cells, no CPT, ATP luminescence, 48 h | Potency, µM (top dose mostly 46.2 µM), usual class: inhibitors | hit rate 15% among 420,000 | AID 686978, 2013; also: nearly all actives have a fitted effect of over 55% in size
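Growth kinetics read by CellTiter-Glo luminescence after ≥48 hr at 37 °C. Cells: DT40 Tdp1-/- stably carrying human TDP1, 400 per well, compound exposure in the absence of CPT (DMSO vehicle).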
A number is an active result; i = inactive; ? = inconclusive; nt = no result given; [ ] = another dose, or the depositor's remark. Unless noted, calls follow the shape of the dose curve; as a rule, active = well fitted curve in the direction sought with a large enough effect; inconclusive = small, poorly fitted or top-dose-only effect, or another doubt; inactive = no such curve, though single readings can be large; an effect the other way counts as inactive or inconclusive.

SMILES	DT40 TDP1 CPT	ELG1 repair inh	RORg inh	IL1B secr inh	Gal4-VP16 FLuc	TDP1 cell noCPT
CC(C)CCCC(C)CCCC(C)CCCCC(C)CCCC(C)CCCC(C)C (centres undefined)	i	nt	i[10 µM]	nt	i	i
CC(C)CNc1nc(N)c([N+](=O)[O-])c(N2CCCCCC2)n1	?	7.3µM	i	i	?	16µM
CC(=O)O[C@@]1(C(C)=O)CCC2C3C=C(Cl)C4=CC(=O)C5CC5[C@@]4(C)C3CC[C@]21C (some centres undefined)	20.6µM	nt	i	nt	i	20.6µM
O=C(NC(=S)Nc1cccnc1)c1ccccc1	i	?	i	i	i	i
Cc1cccn2cc(CSc3nnc(Nc4ccc(C(C)C)cc4)s3)nc12	?	i	?	i	?	?
Cc1ccc(NC(=O)COC(=O)c2ccc(NC(=O)CC#N)cc2)cc1S(=O)(=O)N1CCOCC1	i	i	nt	i	nt	i
CCN(CC)c1ccc(NC(=S)Nc2ccc(F)cc2)cc1	?	i	8.91µM	?	?	23.1µM
COCC(=O)Nc1c(C(=O)Nc2cccc(OC)c2)oc2ccccc12	i	?	i	i	i[0.365 µM]	?
COC(=O)C1(C)C=C(Nc2ccc(OC)cc2)C(=O)N1c1ccc(OC)cc1 (centres undefined)	nt	nt	i	nt	i	nt
Cc1ccc(NC(=O)C2CCN(C(=O)c3cnn(-c4ccccc4)c3-n3cccc3)CC2)cc1	?	nt	nt	nt	nt	13µM
CC(C)=CCc1c(-c2ccc(O)cc2O)oc2cc3c(c(O)c2c1=O)C=CC(C)(C)O3	23µM	nt	nt	?	nt	23µM
COc1ccc(CNC(=O)C(Cc2ccccc2)NS(=O)(=O)c2ccc3c(c2)CCN3C(C)=O)cc1 (centres undefined)	i	nt	nt	nt	nt	i
Cc1ccc(C(=O)Nc2ccc3c(c2)OCO3)cc1S(=O)(=O)N1CCCC1	?	i	?	i	i	7.3µM
Cc1ccc(CNC(=O)CCCn2c(=O)c3ccccc3n(CC(=O)Nc3ccc(C)c(C)c3)c2=O)cc1	i	nt	nt	nt	nt	i
COc1ccc2nc(NC(=O)c3cc(=O)c4cc(C)cc(C)c4o3)sc2c1	i	nt	nt	nt	nt	i
O=C(Nc1cccc(Cl)c1)N1Cc2ccccc2Oc2ncccc21	i	nt	nt	nt	nt	?
COc1ccc(/C=C/c2ccc3c(Br)ccc(O)c3n2)cc1	10µM	?	3.2µM	i	3.5µM	21µM
CCCCN(C(=O)CC1CCCC1)c1c(N)n(CCCC)c(=O)[nH]c1=O	i	i	nt	i	nt	i
COc1ccc(F)cc1S(=O)(=O)NCC(c1ccco1)N1CCc2ccccc2C1 (centres undefined)	?	i	nt	i	nt	i
CCOc1ccc(CN(C)Cc2cc(=O)oc3c(C)c(C)ccc23)cc1OC	10.3µM	nt	nt	i	nt	8.2µM
CC1=C(C(=O)N2CCCCCC2)CC(CC(=O)NCc2cccc3ccccc23)C(=O)N1CCC1=CCCCC1 (centres undefined)	?	nt	nt	-63	nt	?
CN(C)CCN=Cc1c(O)n(Cc2ccccc2)c(=O)c2ccccc12	i	i	12.6µM	i	?	i
CCS(=O)(=O)c1ncc(Cl)c(C(=O)N2CCN(c3ccc(OC)cc3)CC2)n1	?	nt	nt	nt	nt	4.11µM
Cc1ccc(SCC(=O)Nc2ccc(N3CCN(C)CC3)c(F)c2)c(C)c1	21µM	i	i	i	i[10 µM]	16µM
CC(C)C[C@H]1CN(CCCC[C@H]2CNC(=O)C(=O)N2CCc2ccc(O)cc2)C(=O)C(=O)N1Cc1ccccc1	i	nt	nt	i	nt	i
SMILES	DT40 TDP1 CPT	ELG1 repair inh	RORg inh	IL1B secr inh	Gal4-VP16 FLuc	TDP1 cell noCPT
C/C(=N\Nc1ccc([N+](=O)[O-])cc1)c1ccc(C#N)cc1	i	i	i	i	i	i
NNC(=O)c1[nH]c2ccc([N+](=O)[O-])cc2c1-c1ccccc1	21µM	?	i	i	i	23µM
COc1ccc(OC)c(CCNC(=O)c2ccc3c(c2)N(Cc2ccccc2)CCS3)c1	23.1µM	i	i	i	?	16.4µM
CCOc1cc(CNCCSc2nnnn2-c2ccccc2)ccc1OC	12µM	nt	nt	nt	nt	10µM
Cc1cc(NC(=O)CN2C(=O)NC(CC(C)C)C2=O)ccc1Br (centres undefined)	i	i	nt	i	nt	?
Cc1cccc(NC(=O)CSc2nc(-c3ccccc3Cl)nc3c2Cc2c(CO)cnc(C)c2O3)c1C	i	nt	nt	nt	nt	i
C/C(=N\NC(=O)c1cccc(O)c1)c1cccc(NC(=O)c2ccc(F)cc2)c1	10µM	?	i	i	i	?
O=C(COC(=O)c1cccnc1Cl)Nc1ccc2c(c1)OCCO2	i	i	?	i	i	i
CCc1ccc(N(CC)C(=O)Cn2cnc3sc(C)c(S(=O)(=O)N4CCN(c5ncccn5)CC4)c3c2=O)cc1	i	nt	nt	nt	nt	i
COc1cc2c(C(=O)N3CCN(c4cccc(C)c4)C(C)C3)cn(CC(C)C)c(=O)c2cc1OC (centres undefined)	14.6µM	nt	nt	nt	nt	?

Source: PubChem (National Center for Advancing Translational Sciences (NCATS))
